Measured values reported in PubChem BioAssay AID430 (Sanford-Burnham Center for Chemical Genomics, 2006).
About 1,100 (1.7%) of roughly 63,000 compounds were called active. Cut-off read from the data, not from the text of the source: active = cytotoxicity above about 50%; inactive = the rest. What follows is part of a selection rich in actives, with near analogues and random picks from the rest. Measured potencies and affinities stand elsewhere.

Experiment: HPDE-C7 pancreatic duct cell viability loss – fluorescence, HTS (AID 430);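 note: cells exposed to compound for 48 hours before viability readout; 0% = vehicle and 100% = reference cytotoxic drug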
Conditions: HPDE-C7 pancreatic duct cells viability, at 10 µM, hits give high values

SMILES | cytotoxicity
CN1Cc2cc(C(=O)c3cc(Cl)cc(CSc4ncccn4)c3O)cnc2NC1=O | 68.2% (active)
Cc1cc(C)c2c(=O)n(CC(=O)NCCCN3CCOCC3)sc2n1 | 6.4% (inactive)
O=C(COc1ccc(S(=O)(=O)NC2CCCCC2)cc1Cl)NCC1CCCO1 (centres undefined) | -2.7% (inactive)
O=S(=O)(c1ccccc1)c1nc(-c2ccccc2)oc1NCc1cccnc1 | -3.2% (inactive)
CN(c1ccc(O)cc1)c1nc(-c2ccccc2)cs1 | 8% (inactive)
Cc1cc(=O)oc2cc(OCC(=O)N3CCc4ccccc4C3)ccc12 | -25.1% (inactive)
COCCOC(=O)c1[nH]c2c(c1C)C(=O)CC(c1ccccc1)C2 (centres undefined) | 50.6% (active)
Oc1ccc(N=Cc2ccc(O)c(O)c2)cc1 | 18% (inactive)
Cc1onc(-c2ccccc2Cl)c1C(=O)N1CCN=C1SCc1cccnc1 | -11.9% (inactive)
Cc1ccc(S(=O)(=O)Nc2ccc(NC(=O)CN3CCCCC3)cc2)cc1 | -3% (inactive)
COc1ccc(Nc2cc(C)nc(-n3nc(C)cc3C)n2)cc1 | 66.9% (active)
CCCc1[nH]nc2c1C(c1ccccc1OC)C(C#N)=C(N)O2 (centres undefined) | 4.9% (inactive)
O=C(Nc1ccc2c(c1)OCO2)C1CC(c2ccccc2Cl)=NO1 (centres undefined) | 5.2% (inactive)
COC(=O)Cn1c2ccc(F)cc2c2nc(C)sc21 | -12.3% (inactive)
CCOc1cc(C2NC(=O)NC(C)=C2C(=O)OC(C)CC)cc(Br)c1O (centres undefined) | 3.2% (inactive)
c1ccc(Cn2nnc3c(N4CCN(Cc5ccc6c(c5)OCO6)CC4)ncnc32)cc1 | 11.9% (inactive)
CCOc1cc(NC(=O)c2ccco2)c(OCC)cc1NC(=O)Cc1ccc(OC)c(OC)c1 | -12% (inactive)
O=C1CC(N2CCN(C3CC(=O)N(CCc4ccccc4)C3=O)CC2)C(=O)N1CCc1ccccc1 (centres undefined) | -9.9% (inactive)
CCn1c(N)c(C(=O)NCc2ccco2)sc1=S | -6.5% (inactive)
CC1CCc2nc(NC(=O)c3ccco3)sc2C1 (centres undefined) | -13.6% (inactive)
O=C(COC(=O)C1CCN(C(=O)c2ccc(Cl)cc2)CC1)c1ccco1 | 1.1% (inactive)
Cc1c(/C=N/n2cnnc2)c2ccccc2n1CCOc1ccccc1 | 67.6% (active)

SMILES | cytotoxicity
Nc1nc(-c2ccccc2)cc(N2CCCCC2)n1 | 50.6% (active)
CCC1CCCCN1C(=O)COC(=O)c1ccc(S(=O)(=O)N2CCOCC2)cc1 (centres undefined) | -5% (inactive)
CSc1cccc(NC(=O)CSc2nc3ccccc3o2)c1 | -17.5% (inactive)
COc1ccc2c3c(cccc13)OCC2=O | 8.3% (inactive)
c1cncc(-c2nn3cnnc3s2)c1 | 3.2% (inactive)
COc1ccccc1-c1nnc(NC(=O)c2ccc(S(=O)(=O)N(C)C)cc2)o1 | -2.7% (inactive)
O=C(NCC1CCCO1)C1CCC(CNS(=O)(=O)c2ccccc2)CC1 (centres undefined) | 13.6% (inactive)
c1ccc(CN2CCN(c3ncccn3)CC2)nc1 | 6% (inactive)
CCN1C(=O)C2(C(C#N)=C(N)Oc3c2c(C)nn3-c2ccccc2)c2ccccc21 (centres undefined) | -16% (inactive)
CC(C)(C)c1ccc(C(O)CCCN2CCC(C(O)(c3ccccc3)c3ccccc3)CC2)cc1 (centres undefined) | 118% (active)
CCOC(=O)Cc1cc(=O)n(-c2nc3ccccc3s2)[nH]1 | 75.9% (active)
O=C(c1ccccc1)N1CCCOC1c1ccccc1 (centres undefined) | 2.4% (inactive)
N#C/C(C(=O)Oc1ccccc1)=C1\C=CC=CN1 | 1.2% (inactive)
O=C(CCCOc1ccc(Cl)cc1)N1CCOCC1 | -10.1% (inactive)
CCOC(=O)C1=C(c2ccccc2)NC(SCC(=O)Nc2ccc(C)cc2)=C(C#N)C1c1ccco1 (centres undefined) | 10.3% (inactive)
COc1cc(C(=O)N2CCN(C(=O)c3ccccc3)CC2)cc(OC)c1OC | -2.2% (inactive)
CCOC(=O)CSC1=C(C#N)C(c2ccco2)C(C(=O)Nc2cccc(C(F)(F)F)c2)=C(C)N1 (centres undefined) | 12.4% (inactive)
NC1=NC(c2ccccc2Cl)n2c(nc3ccccc32)N1 (centres undefined) | 7% (inactive)
N#Cc1c(-c2cccs2)cc(-c2ccccn2)nc1N | 42.3% (inactive)
CCOc1ccc2ccccc2c1C(=O)N1CCN(c2ccccc2)CC1 | 50.5% (active)
CCC(C)n1ncn(-c2ccc(N3CCN(c4ccc(OCC5COC(Cn6cncn6)(c6ccc(Cl)cc6Cl)O5)cc4)CC3)cc2)c1=O (centres undefined) | 65.7% (active)
Cc1cc(Cl)ccc1OCC(=O)N1CC(C)CC(C)C1 (centres undefined) | -10.4% (inactive)

SMILES | cytotoxicity
Cc1cc(NC(=O)c2cc3n(n2)C(C(F)(F)F)CC(c2ccc(Cl)c(Cl)c2)N3)no1 (centres undefined) | 2.8% (inactive)
CCCn1c(NC(=O)C2CCN(S(=O)(=O)c3cccs3)CC2)nc2ccccc21 | 8% (inactive)
CC(=O)Nc1ccc(S(=O)(=O)N2CCSC2c2ccc(C)cc2)cc1 (centres undefined) | 0.6% (inactive)
CCOc1ccc(C2=Nn3c(nnc3-c3ccccc3OC)SC2)cc1 | 63.4% (active)
O=C(c1ccccc1)c1ccc(OCC(O)CN2CCOCC2)cc1 (centres undefined) | 6.6% (inactive)
CCOC(=O)c1ccc(NC(=O)c2cc(S(=O)(=O)N3CCOCC3)ccc2O)cc1 | 3.3% (inactive)
O=C(CSc1nnnn1-c1ccccc1)CSc1nnnn1-c1ccccc1 | -2.1% (inactive)
CC1=C(C(=O)NC(C)c2ccc3c(c2)OCCO3)C2(CCC(C)CC2)OC1=O (centres undefined) | 10.7% (inactive)
CCOC(=O)c1[nH]c(C)c(C(=O)N2CCc3ccccc32)c1C | 58.8% (active)
CCC(C)OC(=O)c1[nH]c2c(c1C)C(=O)CC(c1ccc(N(C)C)cc1)C2 (centres undefined) | 11.5% (inactive)
COCc1cc(=O)[nH]c(Nc2nc3ccccc3o2)n1 | 34.6% (inactive)
Cc1ccc(C)c(S(=O)(=O)c2c(N)n(/N=C/c3ccco3)c3nc4ccccc4nc23)c1 | 33.6% (inactive)
Cc1nnc2n(Cc3ccccc3)c(=O)c3c4c(sc3n12)CN(Cc1ccccc1)CC4 | 11.3% (inactive)
c1ccc2c(c1)oc1c(N3CCN(Cc4ccc5c(c4)OCO5)CC3)ncnc12 | 8.4% (inactive)
Cc1cc(C)nc(NS(=O)(=O)c2ccc(NC(=O)CCCN3C(=O)c4ccccc4C3=O)cc2)n1 | 1.9% (inactive)
CCOC(=O)C1CCN(C(=O)CN(Cc2ccc(Cl)cc2)S(C)(=O)=O)CC1 | -1% (inactive)
CCCCN(C)CCCNC(=O)c1ccc2c(c1)NC(=O)C(N1CCOCC1)S2 (centres undefined) | 2.3% (inactive)
Cc1cc(=O)[nH]c(SCc2nc3ccccc3s2)n1 | 57% (active)
Cc1ccc(NC(=O)CC(O)(C(F)(F)F)C(F)(F)F)c(Br)c1 | -3.8% (inactive)
COc1ccc(S(=O)(=O)n2nc(OC(=O)c3ccc(C)cc3)cc2N)cc1 | -9.2% (inactive)
